Assay [1] is described as follows: qHTS assay to identify small molecule agonists of the androgen receptor (AR) signaling pathway in the presence of an antagonist - cell viability counter screen (AID 1259379).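 Note: MDA-kb2 human breast cancer cells carrying an MMTV luciferase reporter; series mostly up to about 92 µM; nearly all actives have a fitted effect of over 25% in size.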 The procedure, abridged:
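Cells: MDA-kb2 (MMTV-luc, AR and GR elements), 3,000/well, 5 hr settle. Added: nilutamide 3.0uM final, then compounds (15 conc.). Incubation: 16 hr, 37C, no CO2. Read-out: CellTiter-Fluor, 1 hr, fluorescence.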
In general terms: Quantitative high-throughput screening tests each substance at several concentrations.

Assay [2] is described as follows: qHTS assay to identify small molecule agonists of the estrogen receptor beta (ER-beta) signaling pathway - cell viability counter screen (AID 1259380). Note: nearly all actives have a fitted effect of over 30% in size. The procedure, abridged: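 HEK293T ER-beta-UAS-bla; 2% CS-FBS; 6 hr pre-plate, 16 hr cpd at 37C/5% CO2; LiveBLAzer read first, then CellTiter-Glo 30 min RT, luminescence.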
A short description of assay [3]: qHTS assay to identify small molecule antagonists of the estrogen receptor beta (ER-beta) signaling pathway - cell viability counter screen (AID 1259382). Note: series mostly up to about 92 µM; nearly all actives have a fitted effect of over 55% in size. A digest of the protocol:
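Cells: ER-beta-UAS-bla HEK293T, 2,000/well, 2% CS-FBS, 6 hr settle. Cpd + E2 (1nM final), 16 hr, 37C/5% CO2. Bla FRET substrate 2 hr RT, then CellTiter-Glo 30 min RT, luminescence.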

Assay [4] is described as follows: qHTS assay to identify small molecule agonists or antagonists of the thyroid stimulating hormone receptor (TSHR) signaling pathway - wild type cell line counter screen (AID 1259384; calls by dose curve). A digest of the protocol: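 Wild-type Hek293 cells, 800/well, 18 h at 37C, then compound with Ro20-1724 for 30 min RT. cAMP by HTRF (cAMP-d2/anti-cAMP cryptate), 1 h RT, fluorescence read. 15 concentrations, triplicates.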

Assay [5] deals with Thyrotropin receptor (Homo sapiens) (UniProt P16473). Put plainly: qHTS assay to identify small molecule antagonists of the thyroid stimulating hormone receptor (TSHR) signaling pathway (AID 1259385; calls by dose curve; note: nearly all actives have a fitted effect of over 20% in size). A digest of the protocol: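 TSHR-HEK293 cells (800/well) plated 18 h, then compounds with Ro20-1724 and TSH at 1.5 ng/mL final, 30 min at room temperature. cAMP quantified by HTRF (cAMP-d2/anti-cAMP-cryptate, 1 h); 15 concentrations in triplicate.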
Thyrotropin receptor (Homo sapiens), sequence (P16473 whole entry, looked up): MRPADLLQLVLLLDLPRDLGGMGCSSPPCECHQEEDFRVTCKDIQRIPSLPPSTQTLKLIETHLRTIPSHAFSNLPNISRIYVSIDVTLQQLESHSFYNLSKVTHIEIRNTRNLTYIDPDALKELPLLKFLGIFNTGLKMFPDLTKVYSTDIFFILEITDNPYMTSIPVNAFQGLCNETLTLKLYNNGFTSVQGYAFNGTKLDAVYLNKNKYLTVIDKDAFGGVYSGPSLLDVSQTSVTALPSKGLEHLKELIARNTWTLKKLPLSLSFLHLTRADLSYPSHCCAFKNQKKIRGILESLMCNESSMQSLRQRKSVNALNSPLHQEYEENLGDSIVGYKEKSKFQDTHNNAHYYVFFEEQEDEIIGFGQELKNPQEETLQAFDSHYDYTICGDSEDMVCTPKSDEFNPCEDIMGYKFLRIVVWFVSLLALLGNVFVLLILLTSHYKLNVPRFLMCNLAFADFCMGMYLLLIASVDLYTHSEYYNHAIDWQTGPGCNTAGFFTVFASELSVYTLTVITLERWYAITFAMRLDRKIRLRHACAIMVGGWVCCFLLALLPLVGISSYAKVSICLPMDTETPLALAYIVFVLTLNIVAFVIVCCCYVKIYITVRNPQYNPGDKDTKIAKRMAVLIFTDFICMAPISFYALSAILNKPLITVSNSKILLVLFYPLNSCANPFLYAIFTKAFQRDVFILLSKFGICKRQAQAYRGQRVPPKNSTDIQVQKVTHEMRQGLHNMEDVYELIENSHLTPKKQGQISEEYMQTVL

A short description of assay [6]: qHTS assay to identify small molecule agonists of the estrogen receptor alpha (ER-alpha) signaling pathway in the presence of an antagonist - cell viability counter screen (AID 1259386).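 Note: series mostly up to about 92 µM; cells exposed to compounds for 22 h at 37 °C before the viability read; nearly all actives have a fitted effect of over 30% in size.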 A digest of the protocol: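 VM7Luc4E2, stripped-serum pre-culture 5 d; 24hr plating; +ICI-182,780 10.0nM final; cpds 15 conc, 22hr, 37C/5% CO2; CellTiter-Fluor added at 21hr, fluorescence 1hr later.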

Assay [7] has as its target Progesterone receptor (Homo sapiens) (UniProt P06401). Put plainly: qHTS assay to identify small molecule agonists of the progesterone receptor (PR) signaling pathway (AID 1346784; calls by dose curve; note: nearly all actives have a fitted effect of over 30% in size). A digest of the protocol:
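Agonist mode, quantitative HTS format in a HEK 293T line expressing a UAS-controlled beta-lactamase reporter; 16 hr compound exposure at 37C in 2% charcoal-stripped FBS, then LiveBLAzer B/G FRET fluorescence.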

Assay [8] has the same target. Put plainly: qHTS assay to identify small molecule antagonists of the progesterone receptor (PR) signaling pathway (AID 1346795; active = well fitted inhibition curve with a large enough effect in the signal ratio in the repeat runs, not every such curve was filed as active; the % refers to the signal ratio). A digest of the protocol:
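HEK293T PR-UAS-bla reporter cells in charcoal-stripped serum (2%) received compound after a 6 hr settling period, followed by R5020 agonist at 1 nM final; 16 hr incubation preceded the FRET substrate step and fluorescence measurement.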

Assay [9] is described as follows: qHTS assay to identify small molecule antagonists of the progesterone receptor (PR) signaling pathway - cell viability counter screen (AID 1346798). Note: series mostly up to about 92 µM; nearly all actives have a fitted effect of over 50% in size. The procedure, abridged:
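Same-well multiplex: after 16 hr at 37C with compound and R5020 stimulation, HEK293T cells carrying a UAS-bla reporter received LiveBLAzer substrate (2 hr RT), then CellTiter-Glo (30 min RT) for luminescent viability.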

Assay [10] in a line: qHTS assay to identify small molecule agonists of the progesterone receptor (PR) signaling pathway - cell viability counter screen (AID 1346799; calls by dose curve; note: nearly all actives have a fitted effect of over 45% in size). The procedure, abridged: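 Counter screen for cytotoxicity: compound-treated PR-UAS-bla HEK293T cells (16 hr, 37C, 5% CO2) were assayed with CellTiter-Glo, luminescence measured after 30 min at room temperature.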
Assay [11] in a line: qHTS assay to identify small molecule antagonists of the TGF-beta/Smad signaling pathway - cell viability counter screen (AID 1346824). Note: nearly all actives have a fitted effect of over 50% in size. A digest of the protocol: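 SBE-bla HEK 293T cells, incubated overnight, then compound plus 0.25 ng/mL TGF-beta1 (stock added) for 5 hr at 37 C. Viability was read in the same wells by CellTiter-Glo luminescence after 30 min at room temperature.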

A short description of assay [12]: qHTS assay to identify small molecule agonists of the TGF-beta/Smad signaling pathway - cell viability counter screen (AID 1346829). Note: top concentration of the series differs between compounds; nearly all actives have a fitted effect of over 45% in size. A digest of the protocol: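 Here the cytotoxicity of library compounds is measured in SBE-bla HEK 293T cells treated for 5 hr, using CellTiter-Glo added to wells already read for the beta-lactamase reporter.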
Assay [13] is described as follows: qHTS assay to identify small molecule agonists of the TGF-beta/Smad signaling pathway (AID 1346859; active = well fitted activation curve with a large enough effect in the signal ratio in the repeat runs, not every such curve was filed as active; the % refers to the signal ratio; note: potency is the fitted concentration of half-maximal effect; for activation: series mostly up to about 77 µM). The procedure, abridged: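 Smad-responsive beta-lactamase reporter cells (HEK 293T) received compounds from DMSO stocks after overnight attachment, were incubated 5 hr, then treated 2 hr with FRET substrate before dual-emission fluorescence measurement (405 nm excitation).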

Assay [14] deals with Thyrotropin-releasing hormone receptor (Homo sapiens) (UniProt P34981). Put plainly: qHTS assay to identify small molecule antagonists of the thyrotropin-releasing hormone receptor (TRHR) signaling pathway (AID 1346877; active = well fitted inhibition curve with a large enough effect in the repeat runs, not every such curve was filed as active; note: series mostly up to about 51 µM). A digest of the protocol:
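Intracellular calcium fluorescence, read kinetically every second over 3 min, reports TRH-evoked signalling in HEK293 cells carrying TRHR. Test compounds were added 5 min ahead of a 1 nM TRH challenge.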

For assay [15] the target is unchanged. Put plainly: qHTS assay to identify small molecule agonists of the thyrotropin-releasing hormone receptor (TRHR) signaling pathway (AID 1346891; calls by dose curve;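 note: HEK293 cells expressing TRHR with calcium dye readout; series mostly up to about 58 µM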). The procedure, abridged: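 Agonist-mode calcium mobilisation screen: TRHR-transfected HEK293 cells cultured overnight (18 h), dye-loaded for 2 h at 37 °C, exposed to compounds, and monitored by fluorescence for 3 min.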

The nature of assay [16]: Human pregnane X receptor (PXR) small molecule agonists, qHTS cell viability counter screen (AID 1346977). Note: nearly all actives have a fitted effect of over 50% in size. A digest of the protocol:
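Measures live-cell protease fluorescence (CellTiter-Fluor) in PXR-Luc HepG2 cells treated 24hr with compounds at 37C. Cells had 5hr to attach before pin transfer of DMSO solutions.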

The target of assay [17] is Estrogen receptor (Homo sapiens) (UniProt P03372). Put plainly: qHTS assay to identify small molecule agonists of the estrogen receptor alpha (ER-alpha) signaling pathway in the presence of an antagonist (AID 1259383; calls by dose curve; note: top concentration of the series differs between compounds; nearly all actives have a fitted effect of over 15% in size). The procedure, abridged: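 VM7Luc4E2, endog. ER-alpha + 4×ERE-luc; charcoal-stripped FBS, phenol red-free, 5 d; 24hr plating; +10.0nM ICI-182,780 (final); cpds 15 conc, 22hr, 37C/5% CO2; ONE-Glo luminescence.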
Estrogen receptor (Homo sapiens), sequence (P03372 whole entry, looked up): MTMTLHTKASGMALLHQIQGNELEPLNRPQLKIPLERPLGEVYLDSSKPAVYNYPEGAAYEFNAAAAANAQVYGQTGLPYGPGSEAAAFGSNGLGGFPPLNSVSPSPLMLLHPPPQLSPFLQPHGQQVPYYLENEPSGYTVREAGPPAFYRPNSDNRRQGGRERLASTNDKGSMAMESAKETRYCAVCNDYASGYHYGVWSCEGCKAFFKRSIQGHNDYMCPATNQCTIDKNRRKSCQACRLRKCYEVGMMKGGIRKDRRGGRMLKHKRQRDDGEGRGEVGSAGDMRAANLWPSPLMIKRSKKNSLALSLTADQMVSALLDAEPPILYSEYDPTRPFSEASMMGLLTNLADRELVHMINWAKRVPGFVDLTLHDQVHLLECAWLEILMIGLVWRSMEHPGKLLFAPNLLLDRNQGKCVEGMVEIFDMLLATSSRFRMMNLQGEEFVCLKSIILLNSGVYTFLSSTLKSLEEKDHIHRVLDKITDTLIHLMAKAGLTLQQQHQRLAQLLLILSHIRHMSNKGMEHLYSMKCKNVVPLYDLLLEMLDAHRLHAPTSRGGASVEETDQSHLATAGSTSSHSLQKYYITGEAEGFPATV

Assay [18] addresses Estrogen receptor beta (Homo sapiens) (UniProt Q92731). Put plainly: qHTS assay to identify small molecule agonists of the estrogen receptor beta (ER-beta) signaling pathway (AID 1259377; active = well fitted activation curve with a large enough effect in the signal ratio in the repeat runs, not every such curve was filed as active; the % refers to the signal ratio). The procedure, abridged: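 A UAS-controlled beta-lactamase reporter in ER-beta-UAS-bla HEK293T cells reports receptor activation. Compounds act for 16 hr at 37C in 2% charcoal-stripped serum, and a FRET substrate is read by fluorescence after 2 hours.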

Assay [19] shares this target. Put plainly: qHTS assay to identify small molecule antagonists of the estrogen receptor beta (ER-beta) signaling pathway (AID 1259378; active = well fitted inhibition curve with a large enough effect in the signal ratio in the repeat runs, not every such curve was filed as active; the % refers to the signal ratio). The procedure, abridged: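 ER-beta-UAS-bla HEK293T cells in 2% charcoal-stripped FBS medium treated with compound plus 1nM final 17-beta-estradiol for 16 hr at 37C. Beta-lactamase reporter read by FRET substrate fluorescence after 2 hours at room temperature.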

Inconclusive results are not listed. Where a structure was tested more than once in an assay, its records may differ in their call. The source made the active and inactive calls. Unless noted, calls come from the whole dose curve; as a rule, active = well fitted curve in the direction sought with a large enough effect in the repeat runs; inconclusive = weak or mixed curves; inactive = no such curve, though single readings can be large; an effect the other way counts as inactive or inconclusive.

Estrogen receptor beta (Homo sapiens), sequence (Q92731 whole entry, looked up): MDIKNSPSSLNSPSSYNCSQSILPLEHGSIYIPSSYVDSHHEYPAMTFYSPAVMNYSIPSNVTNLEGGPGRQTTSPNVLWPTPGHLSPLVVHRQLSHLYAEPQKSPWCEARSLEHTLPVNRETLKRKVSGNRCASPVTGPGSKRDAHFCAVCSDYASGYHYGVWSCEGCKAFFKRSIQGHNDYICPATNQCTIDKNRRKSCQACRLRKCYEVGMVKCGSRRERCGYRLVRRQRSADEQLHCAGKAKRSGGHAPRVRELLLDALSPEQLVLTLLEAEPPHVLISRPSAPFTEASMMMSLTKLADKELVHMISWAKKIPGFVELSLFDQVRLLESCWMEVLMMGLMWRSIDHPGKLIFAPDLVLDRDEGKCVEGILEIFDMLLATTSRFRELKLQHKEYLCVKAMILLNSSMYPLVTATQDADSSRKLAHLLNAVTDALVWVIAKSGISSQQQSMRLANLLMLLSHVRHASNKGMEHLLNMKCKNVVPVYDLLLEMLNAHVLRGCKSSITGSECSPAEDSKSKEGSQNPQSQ
Thyrotropin-releasing hormone receptor (Homo sapiens), sequence (P34981 whole entry, looked up): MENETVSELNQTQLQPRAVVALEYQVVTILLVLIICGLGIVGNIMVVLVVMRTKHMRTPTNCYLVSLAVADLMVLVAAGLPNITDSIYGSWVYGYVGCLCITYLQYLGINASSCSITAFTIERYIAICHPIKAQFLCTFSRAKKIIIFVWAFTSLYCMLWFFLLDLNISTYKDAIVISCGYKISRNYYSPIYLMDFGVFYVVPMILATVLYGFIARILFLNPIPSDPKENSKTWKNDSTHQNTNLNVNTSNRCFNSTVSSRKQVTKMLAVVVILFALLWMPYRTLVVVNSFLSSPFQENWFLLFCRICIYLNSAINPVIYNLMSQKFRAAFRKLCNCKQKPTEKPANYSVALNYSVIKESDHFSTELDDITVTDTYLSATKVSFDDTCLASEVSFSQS
Progesterone receptor (Homo sapiens), sequence (P06401 whole entry, looked up): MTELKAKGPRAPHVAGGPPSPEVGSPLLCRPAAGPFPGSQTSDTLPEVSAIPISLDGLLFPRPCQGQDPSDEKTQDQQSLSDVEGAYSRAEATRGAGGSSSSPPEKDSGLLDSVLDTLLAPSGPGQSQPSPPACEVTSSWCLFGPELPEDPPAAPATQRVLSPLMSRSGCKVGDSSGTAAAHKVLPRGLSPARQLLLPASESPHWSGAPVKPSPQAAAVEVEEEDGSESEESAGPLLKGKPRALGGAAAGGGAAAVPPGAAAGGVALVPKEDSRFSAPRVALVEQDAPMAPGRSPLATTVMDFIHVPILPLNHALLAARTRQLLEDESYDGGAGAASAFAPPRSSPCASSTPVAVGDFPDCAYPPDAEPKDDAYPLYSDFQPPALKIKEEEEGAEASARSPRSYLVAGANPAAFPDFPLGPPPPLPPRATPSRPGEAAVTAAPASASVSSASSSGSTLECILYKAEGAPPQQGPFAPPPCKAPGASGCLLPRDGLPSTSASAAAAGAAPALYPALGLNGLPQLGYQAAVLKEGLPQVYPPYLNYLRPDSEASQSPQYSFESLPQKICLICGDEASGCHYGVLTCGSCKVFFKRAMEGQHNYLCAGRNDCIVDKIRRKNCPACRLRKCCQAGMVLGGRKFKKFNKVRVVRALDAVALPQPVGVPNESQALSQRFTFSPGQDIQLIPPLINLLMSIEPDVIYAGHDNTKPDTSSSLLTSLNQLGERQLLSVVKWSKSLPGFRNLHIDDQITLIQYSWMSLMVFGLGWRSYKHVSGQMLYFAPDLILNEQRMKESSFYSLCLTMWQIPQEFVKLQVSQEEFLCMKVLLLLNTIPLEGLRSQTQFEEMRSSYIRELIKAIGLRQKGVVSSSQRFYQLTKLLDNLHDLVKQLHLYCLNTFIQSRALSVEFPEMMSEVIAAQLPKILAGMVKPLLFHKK

For the compound `O=C(O)C(Cl)(Cl)Cl`, the Potency result in assay [1], in [2], in assay [3], in [4], in assay [5] and in assay [6] was “inactive” throughout. Moreover, the Potency entry in assay [7], in assay [8], in [9], in assay [10], in assay [11] and in assay [12] was “inactive” in each case. In addition, the Potency entry in assay [13], in [14], in assay [15] and in [16] was “inactive” throughout.
As for `C[N+](C)(C)Cc1ccccc1`, the Potency result in [1], in [2], in assay [3], in assay [17], in assay [4] and in assay [5] was “inactive” in each case. For the same compound, the Potency result in assay [6], in [7], in assay [8], in [9], in [10] and in assay [11] was “inactive” each time. The Potency result in assay [12] and in assay [16] was “inactive” each time. For the same compound, in assay [13], the Potency was 48.7 µM (active) and inactive.
For `O=C(O)C(Cl)Cl`, the Potency entry in [1], in [2], in [3], in assay [17], in [4] and in assay [5] was “inactive” each time. The Potency result in assay [6], in [7], in [8], in assay [9], in [10] and in assay [11] was “inactive” each time. In addition, the Potency result in [12], in assay [13], in assay [14], in assay [15] and in assay [16] was “inactive” each time.
Turning to `Cc1cc(Cl)ccc1N`, the Potency result in [1], in assay [2], in [3], in assay [4], in assay [5] and in [6] was “inactive” throughout. The Potency result in assay [7], in assay [8], in assay [9], in [10], in [11] and in assay [12] was “inactive” throughout. For the same compound, the Potency entry in [13], in assay [14], in [15] and in assay [16] was “inactive” each time.
Consider `COc1ccc(N)cc1`, for which the Potency entry in assay [1], in assay [2], in [3], in assay [4], in assay [5] and in assay [6] was “inactive” in each case. The Potency entry in [7], in assay [8], in assay [9], in assay [10], in assay [11] and in [12] was “inactive” in each case. Further, the Potency result in [13] and in [16] was “inactive” each time.
For the compound `OCCOc1ccccc1`, in assay [18], the compound was classed as inactive. For the same compound, the Potency entry in assay [19], in assay [1], in [2], in assay [3], in [17] and in assay [4] was “inactive” throughout. The Potency entry in assay [5], in assay [6], in [7], in assay [8], in assay [9] and in assay [10] was “inactive” throughout. In addition, the Potency entry in assay [11], in [12], in assay [13] and in assay [16] was “inactive” in each case.
`O=[N+]([O-])O`: the Potency result in [1], in assay [2], in assay [3], in assay [4], in assay [5] and in [6] was “inactive” throughout. For the same compound, the Potency entry in assay [7], in assay [8], in assay [9], in assay [10], in assay [11] and in assay [12] was “inactive” in each case. Further, the Potency entry in assay [13] and in assay [16] was “inactive” throughout. For the same compound, the outcome in assay [11] was inactive.
